HCV inh – inhibitors of hepatitis C virus infection; Huh7.5.1 HCVcc-Cre infection, luciferase reporter, 44 h; Potency, µM (series often up to 41.8 µM), usual class: inhibitors; hit rate 3.4% among 340,000; AID 651820
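Cells seeded at 1,000/well and cultured 4 h, then compounds added followed by HCVcc-Cre virus (~0.5 moi). After 44 h further culture, luciferase substrate was added, plates held 15 min at room temperature, and luminescence read for 15 sec.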
HCMV antiviral – inhibitors of human cytomegalovirus; HFF cells, HCMV-luciferase reporter, 72 h; hits give low values; activity change, negative = inhibition, % at 57.5 µM; hit rate 4.5% among 410,000; in the data active = activity change below about -60%; inconclusive = no clear call, values can overlap the other calls; inactive = above about -39%
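Luciferase read-out from HCMV-luciferase-infected HFFs (MOI 1 PFU/cell) 72 h post infection at 37C; compounds added after 16 h cell attachment; activity normalized between buffer-only basal and Salinomycin (10uM) inhibitor controls.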
FMDV antiviral – foot and mouth disease virus antiviral activity; FMDV antiviral cell-based qHTS; Potency, µM (top dose mostly 57.9 µM), hits mostly inhibitors; hit rate 1.2% among 410,000; AID 1159524; calls by dose curve; tested in HEK293T cells; note: read-out not given here; nearly all actives have a fitted effect of over 45% in size
AmpC inh no detg – AmpC beta-lactamase inhibition without detergent. P00811. AmpC nitrocefin hydrolysis, absorbance 480 nm, 0.0001% Triton. Potency, µM (titrated, usually from 57.1 µM), usual class: inhibitors. hit rate 0.52% among 330,000; note: nearly all actives have a fitted effect of over 20% in size
Target sequence (P00811 whole entry, looked up): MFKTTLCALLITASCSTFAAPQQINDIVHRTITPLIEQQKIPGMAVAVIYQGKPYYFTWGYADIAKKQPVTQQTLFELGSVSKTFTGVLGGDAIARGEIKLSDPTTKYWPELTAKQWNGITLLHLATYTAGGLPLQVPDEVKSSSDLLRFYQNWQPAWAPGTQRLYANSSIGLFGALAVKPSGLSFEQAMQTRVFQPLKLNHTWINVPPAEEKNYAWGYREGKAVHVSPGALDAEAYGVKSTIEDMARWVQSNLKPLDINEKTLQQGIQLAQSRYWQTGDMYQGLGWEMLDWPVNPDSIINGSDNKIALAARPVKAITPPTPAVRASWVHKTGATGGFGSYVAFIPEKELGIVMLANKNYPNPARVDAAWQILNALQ
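AmpC (5.3 nM in the dispensed reagent) in 20 mM phosphate pH 7.0 with 0.01% (detergent screen) or 0.0001% Triton X-100 was preincubated with compounds for 15 min at room temperature. Nitrocefin was then added from an 800 uM solution, and hydrolysis was followed at 480 nm.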
AmpC inh detg – inhibitors of E. coli AmpC beta-lactamase with detergent | P00811 | AmpC hydrolysis of nitrocefin, absorbance 480 nm, 0.01% Triton | Potency, µM (top dose mostly 114 µM), hits mostly inhibitors | hit rate 0.041% among 370,000; note: nearly all actives have a fitted effect of over 25% in size
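AmpC (5.3 nM in the dispensed reagent) in 20 mM phosphate pH 7.0 with 0.01% (detergent screen) or 0.0001% Triton X-100 was preincubated with compounds for 15 min at room temperature. Nitrocefin was then added from an 800 uM solution, and hydrolysis was followed at 480 nm.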
HCV inh confirm – confirmation of hepatitis C virus inhibitors | hit rate 78% among 640 | HCVcc-Cre infectious virus cell assay, luciferase, inhibition | Potency, µM (top dose mostly 41.8 µM), most hits filed as inhibitors | shares compounds with HCV inh; note: nearly all actives have a fitted effect of over 80% in size
HCV host tox – counter-screen for HCV inhibitors: host cell cytotoxicity; shares compounds with HCV inh; AID 720576; HCV host cell line cytotoxicity counterscreen; hit rate 22% among 640; Potency, µM (top dose mostly 41.8 µM), most hits filed as inhibitors;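 note: 44 h compound exposure; nearly all actives have a fitted effect of over 55% in size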
Numbers stand for hits; 0 = inactive; ? = inconclusive; - = no result given; ! = not confirmed by another sample. In the library only some 7.3% were active in any assay of this set; here they are far more common. Unless noted, calls come from the whole dose curve; as a rule, active = well fitted curve in the direction sought with a large enough effect; inconclusive = small, poorly fitted or top-dose-only effect, or another doubt; inactive = no such curve, though single readings can be large; an effect the other way counts as inactive or inconclusive.

SMILES	HCV inh	HCMV antiviral	FMDV antiviral	AmpC inh no detg	AmpC inh detg	HCV inh confirm	HCV host tox
CCS(=O)(=O)CCSc1nc(-c2ccc(Br)cc2)cc(-c2ccccc2)c1C#N	-	0	0	-	0	-	-
O=C(CSCC(=O)N1CCOCC1)Nc1nc(-c2ccc3c(c2)OCO3)cs1	0	0	0	0	?	-	-
CCC(C)C(NC(=O)CCCNC(=O)CCC(=O)OC1O[C@H]2OC3(C)CC[C@H]4[C@H](C)CCC(C1C)C24OO3)C(=O)O (stereo not given in full)	-	0	-	0	0	-	-
CC(NC(=O)c1cc2c(=O)n3ccccc3nc2n(CC2CCCO2)c1=N)c1ccccc1 (stereo not given)	2.2µM	0	0	0	0	11µM	0
O=C(c1cccs1)N1CCN(c2nc3ccccc3s2)CC1	0	0	?	0	0	-	-
COc1ccc(NC(=O)c2ccccc2OCc2c(C)noc2C)cc1OC	?	0	0	0	0	?	0
CCOC(=O)c1c(S(=O)(=O)N2CCCC(C(=O)Nc3cccc(C#N)c3)C2)c(C)n(C)c1C (stereo not given)	-	0	0	-	0	-	-
O=C(C[n+]1ccc(/C=N/O)cc1)NC(=O)Nc1ccccc1	0	0	0	0	0	-	-
COc1ccccc1NC(=O)c1ccc(SCC(=O)NCc2ccccc2Cl)c([N+](=O)[O-])c1	?	0	0	0	0	?	0
COc1cccc(NC(=O)CN(C)C(=O)c2cc(S(=O)(=O)NCc3ccccc3)ccc2C)c1	-	0	0	0	0	-	-
CNCCOc1ccc(Cl)c(Cl)c1	?	0	0	0	0	0	0
COc1ccccc1-c1ccnc(-n2ncc(C(=O)N3CCN(C(C)C)CC3)c2-c2ccco2)n1	-	-	0	-	-	-	-
Nc1ccccc1C#Cc1ccc([N+](=O)[O-])cc1	?	0	0	-	-	1.8µM	0
COc1ccc(/C=N\NC(=O)c2ccccc2OC)cc1COc1ccccc1C	?	0	0	0	?	-	-
CS(=O)c1nc(-c2ccc(Br)cc2)cc(-c2ccccc2)c1C#N (stereo not given)	5µM	-98	-	0	0	?	?
Cc1cnc(CNc2ncnc3ccc(-c4ccccc4Cl)cc23)cn1	-	-	0	-	-	-	-
CCOC(=O)c1cc(OC(=O)c2ccccc2F)n(-c2ccccc2)n1	-	0	0	-	0	-	-
COc1ccc(-c2cc(C(=O)N3CCc4c(cnc(C)c4CNC(=O)c4ccsc4)C3)[nH]n2)cc1	-	-	0	-	-	-	-
COCCN(CC(=O)Nc1ccccc1C(F)(F)F)C(=O)/C=C/c1ccc2ccccc2n1	0	0	0	0	0	-	-
O=C(Cc1ccc(Cl)cc1Cl)Nc1ccncc1Cl	7.9µM	-90	?	0	0	7µM	10µM
COc1ccc(S(=O)(=O)N(CC(=O)NCCC(C)C)c2ccccc2)cc1OC	0	?	0	0	0	-	-
Cc1cc2nc[nH]c(=O)n2n1	-	0	0	-	-	-	-
Cc1cc(/C=C(\C#N)C(=O)Nc2ccccc2)c(C)n1-c1ccc2c(c1)OCO2	?	0	0	?	?	18µM	0
CCOC(=O)N1CCN(C(=O)CSCC(=O)Nc2nc(-c3ccc4c(c3)OCO4)cs2)CC1	?	-	?	0	0	16µM	0
COc1ccc(/C=C/c2c(-c3ccc(OC)cc3)oc3ccc(-c4ccc(OC)cc4)cc23)cc1	0	?	0	0	?	-	-
SMILES	HCV inh	HCMV antiviral	FMDV antiviral	AmpC inh no detg	AmpC inh detg	HCV inh confirm	HCV host tox
Cc1nn(Cc2c(F)c(F)c(F)c(F)c2F)c(C)c1NC(=O)c1ccc(COc2ccc(F)cc2)o1	2µM	?	?	0	?	14µM	0
COc1ccc([N+](=O)[O-])cc1NC(=O)C(C)Sc1nc(C)c(C)c(C)n1 (stereo not given)	5.6µM	0	0	0	0	13µM	0
CC1(C(=O)NS(=O)(=O)C2CC2)CCCN(C(=O)C2(c3ccc(Cl)cc3)CCCC2)C1 (stereo not given)	-	0	0	-	-	-	-
COc1cc(/C=N/NC(=O)c2ccc(CN3C(=O)c4cccc5cccc3c45)cc2)cc(OC)c1O	?	0	0	0	0	?	0
COC(=O)c1cn(C(=O)OC)c2ccccc12	5.6µM	0	0	0	0	?	0
COc1ccc(S(=O)(=O)Nc2ccc3c(c2)CCC3)cc1	?	?	0	0	0	-	-
c1coc(CNc2nc3nonc3nc2NCc2ccco2)c1	?	-72	?	0	0	2.2µM	0
CN(C(=O)c1ccc(NC(=O)Cc2ccc(NC(=O)C3CCCN(C(=O)C4CCCC4)C3)cc2)cc1)C1CC1 (stereo not given)	?	0	0	0	0	-	-
CCC(=O)c1cc2c(cc1NC(=O)c1ccccc1)OCCO2	4µM	0	-	0	0	4µM	0
NC(N)=NC(N)=NCCc1ccccc1	3.2µM!	-82	0	0	0	2.8µM	?
COc1cc2sc(C)nc2c2sccc12	2.2µM	0	0	0	0	25µM	0
Nc1ccn(Cc2cccc(F)c2)n1	0	0	0	0	0	-	-
O=C(c1ccc(CSc2nc3ccncc3n2Cc2ccccc2)cc1)N1CCCCCC1	-	0	0	-	0	-	-
CCCCn1c(=N)n(CC(O)c2ccccc2)c2ccccc21 (stereo not given)	?	?	0	0	0	-	-
COC(=O)c1ccc2c(c1)C(C)(C)C(/C=C/c1ccc(O)cc1)=[N+]2C	2.2µM	-102	10µM	?	0	5µM	8.9µM
COc1cc(OC)c(NC(=O)C(=O)CC(=O)c2ccc(C)cc2C)cc1Cl	3.5µM	0	0	0	0	14µM	0
CCCC(=O)NC(=S)Nc1ccc(N2CCN(C(=O)c3cccs3)CC2)cc1	0.79µM	0	?	0	0	?	0
CC(=O)c1ccc(NC(=O)c2nc(-c3ccccc3)n(-c3ccccc3Cl)n2)cc1	-	0	0	-	0	-	-
Cc1ccc(CN(Cc2ccccc2)C(=S)Nc2ccccc2C)o1	3.2µM	0	0	0	0	0	0
COc1cc(C(=O)O/N=C(\N)c2ccc([N+](=O)[O-])cc2)cc(OC)c1OC	?	0	0	0	0	?	0
CC(C)C[C@H]1COc2cc(NCCCN3CCOCC3)ccc2S(=O)(=O)N1	-	0	-	-	-	-	-
N=c1c(C(=O)NCc2ccco2)cc2c(=O)n3ccccc3nc2n1Cc1ccccc1	3.2µM	0	0	0	?	3.5µM	?
N#C/C(=C(/O)COC(=O)c1ccc(O)cc1)c1nc2ccccc2[nH]1	0	0	0	0	0	-	-
Cc1cc(/C=N/NC(=O)c2ccccc2F)c(C)n1-c1ccccc1	7.9µM	?	0	0	0	?	0
CC(=O)c1ccc(NC(=O)CCNC(=O)c2ccc(Cl)cc2)cc1	0	0	0	0	0	-	-
N=c1c(C(=O)NCc2ccc3c(c2)OCO3)cc2c(=O)n3ccccc3nc2n1Cc1cccnc1	6.3µM	0	0	0	0	14µM	0
CC(C)(C)c1cc[n+](C2=C([O-])c3ccccc3C(=O)/C2=N\S(=O)(=O)c2cccs2)cc1	2.8µM	-100	8.9µM	0	0	25µM	?
Cc1cccc(Nc2nc(-c3c(C)nc4ccccn34)cs2)c1	2.5µM	-95	-	0	0	14µM	25µM
